Reference: the supplement of paper PMC6555819

Legend:
Assay in all cases: PBM binding z-score (relative to random genomic background probes); higher = stronger binding; sequences stand for … in GC…GCGATTGACAGCGTAGAATGAAGG
[1] = test system: PPARg:RXRa DBDmut IVT, anti-RXR (DBD mutation: RXRa K156A/R161A, NR concentration 270 nM, RXRa partner concentration 90 nM)
Procedure, shortened: (§1)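 Custom Agilent 4×180K protein-binding microarrays carried double-stranded probes. Their 34-nt variable regions held direct-repeat seeds, single-nucleotide variants, half-site ablations and random human genomic background sequences. Arrays were incubated 1 h with ligand-free nuclear receptor dimers in PBS pH 7.4, 2% milk, 0.02% Triton X-100, 1 mM DTT, 0.2 mg/mL BSA and 0.4 mg/ml salmon testes DNA. Antibodies against each partner (one per run) detected binding, and scanned fluorescence was regression-normalized. Binding z-scores use random background probes as reference.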

[2] = test system: PPARg:RXRa IVT, anti-PPARg (NR concentration 270 nM, RXRa partner concentration 90 nM)
Procedure, shortened: as §1

[3] = test system: PPARg DBDmut:RXRa IVT, anti-PPARg (DBD mutation: PPARg1 K132A/R137A, NR concentration 270 nM, RXRa partner concentration 90 nM)
Procedure, shortened: as §1

[4] = test system: PPARg DBDmut IVT, anti-PPARg (DBD mutation: PPARg1 K132A/R137A, NR concentration 270 nM)
Procedure, shortened: as §1

[5] = test system: PPARg homodimer (NR concentration 180 nM)
Procedure, shortened: as §1

[6] = test system: PXR:RXRa (NR concentration 270 nM, RXRa partner concentration 90 nM)
Procedure, shortened: as §1

[7] = test system: PXR homodimer (NR concentration 270 nM)
Procedure, shortened: as §1

[8] = test system: RARa:RXR (NR concentration 270 nM, RXRa partner concentration 90 nM)
Procedure, shortened: as §1

[9] = test system: RARa homodimer (NR concentration 270 nM)
Procedure, shortened: as §1

[10] = test system: RARb:RXRa (NR concentration 270 nM, RXRa partner concentration 90 nM)
Procedure, shortened: as §1

Sequence	PBM binding z-score [1]	PBM binding z-score [2]	PBM binding z-score [3]	PBM binding z-score [4]	PBM binding z-score [5]	PBM binding z-score [6]	PBM binding z-score [7]	PBM binding z-score [8]	PBM binding z-score [9]	PBM binding z-score [10]
TCAAGTTGGTCACGGAGGTCACACACGACGGGTA	2.45	3.99	1.48	0.93	2.72	4.35	1.65	4.61	1.86	3.98
AATACAGGGTCACAAGGCCAGAGTAGGTACGAAT	3.6	5.38	1.96	1.5	1.69	4.03	0.719	4.97	1.18	4.6
GCTAGTCGGTCAGTAAAAGGTCACACACCGGTCG	2.63	3.74	0.159	0.0206	4.9	5.25	1.05	6.26	2.14	4.65
CGAACTAAGTCAAGGACAGTGAATCTCCGCACGC	0.868	0.214	-0.424	-0.249	-0.418	-0.229	-0.329	0.0296	-0.646	0.556
AGAATGAGGCTACCAAAGATCAGGGAAACGCTTG	1.61	0.854	0.153	-0.213	-0.49	-0.51	-0.439	-0.0885	-0.557	0.164
AGTCAAAGTTCATCTAGGTAACGCAAGATATGCT	0.815	4.11	1.46	1.49	3.03	5.12	6.5	3.76	1.42	5.03
ATCTCTAGGTAAAAGTTCAGTGTATCCCGAGGAT	2.32	3.71	1.69	1.72	1.66	2.25	2.23	1.53	1.59	2.5
CCTGCTAGGTCATGGTCAGTTAATCTACAGTATG	4.72	3.92	0.767	0.558	1.63	2.31	-0.286	2.62	0.426	3.96
AGTCAAAGTTCACTAAGTAACGTAAGATTCAGCT	0.606	2.21	1.04	1.31	1.66	3.63	2.31	2.77	1.23	4.8
TGAATGAGGTTATAAGATCAGGCAACGTTGCAAA	0.78	1.81	1.1	0.207	0.125	0.75	-0.349	1.52	0.212	1.24
CAAACTAGGCCACCGGAAGGTCAAAGTCCGCATG	7.33	6.74	1.26	1.26	3.52	3.81	1.26	4.32	1.24	3.54
ATCTCTAGGTAAGACTCCGTTCAGTGAAGAACGC	2.22	1.25	0.571	0.804	1.16	0.0673	0.0511	0.105	0.882	0.229
TAGCCTAGGTCATTCAGGGGCCTGTATAGAAAGC	1.43	2.65	-0.0905	-0.0908	0.863	1.75	-0.488	2.51	-0.792	3.52
ATCGAAAGGTCGACGAGGTGAGTGTACACCGTTT	1.06	2.45	1.21	0.365	1.48	3.37	1.03	3.93	0.268	3.89
GTACCACGGTGAATAGGTCGTTGATGAGTAGGCG	-0.0107	0.889	-0.572	-0.695	0.25	0.0182	-0.47	0.233	-0.371	0.587
GCTAGCACGCCATTTGGGTCACTCAATGACGGGC	0.446	1.27	-1.77	-1.29	-0.0391	0.0907	-0.533	0.592	-0.962	0.997

Sequence	PBM binding z-score [1]	PBM binding z-score [2]	PBM binding z-score [3]	PBM binding z-score [4]	PBM binding z-score [5]	PBM binding z-score [6]	PBM binding z-score [7]	PBM binding z-score [8]	PBM binding z-score [9]	PBM binding z-score [10]
TGAATGAGGTTATGAGATCAGGGAACGTTGCAAA	1.33	2.1	0.285	-0.0697	0.328	0.684	0.16	1.57	-0.0238	1.39
AGAATGAGGTTATTAAGATCAGGGATTTGCGGTC	3.56	2.51	1.03	0.211	0.911	1.23	0.655	1.64	0.863	1.37
ATCTCTAGGTAAAGTTCACTGAAAGATCGATAGA	2.42	3.28	2.5	1.51	2.51	3.54	2.92	2.82	1.43	3.51
CGAACTAGGTCATCCATGACAGTGAATACATTGA	8.18	8.57	4.46	1.2	1.67	1.53	0.0131	2.26	0.371	3.98
TAGCCCAGGTCATTCAGGGGCCAGTATAGAAAGC	0.643	2.16	-0.0273	0.498	2.32	3.28	0.378	3.94	0.0689	3.67
CCTACTGGGCCGAAAAGGTCATTGATGCCGATAA	0.922	2.21	-1.07	-1.05	1.68	4.56	1.74	4.84	0.458	3.77
TAGCCTAGGTCATCCGGGCCAGTATAGTGTCGGC	1.42	2.94	0.0914	-0.657	1.35	2.07	0.0405	2.61	-0.259	3.77
TTACCAAGGTGAGCTCAGGTCGTTGATCCAACTC	1.23	1.8	0.00673	-0.46	-0.274	3.09	-0.622	0.823	-0.956	1.33
ATCTCTAGGTAAAGATAGTTCTGTGAATGCAAAT	2.5	1.5	0.815	1.19	0.736	0.067	0.184	0.347	0.978	0.117
ACTCAAAGTTCAGGACGAGGTAACGTAAAGCACG	0.133	0.996	0.541	0.409	2.29	3.09	1.46	2.81	0.77	4.52
TCTTGTAGATCAAAAGGAGGTTAAGAAAGATCGA	1.99	1.45	0.192	0.409	0.066	0.871	0.0133	1.12	0.597	0.428
ATCGAAAGTTCGTGAGGTGAGTATACAGAAAGGC	-1.13	0.316	0.654	0.402	0.342	1.08	0.69	1.39	0.453	2.17
CCAGACAGGTGAAAGGTACCTCAGTCTGGTACGC	1.66	1.96	-0.554	-0.542	0.247	0.109	-0.251	0.49	-0.2	0.786
ATCTCTAGGTAACAAGTTCAGTGTAAGAGAGGAC	3.42	2.96	0.813	1.82	1.08	1.61	2.33	1.09	1.11	1.78
TCTAGCAGGCCAGAGGGTCACTCAAGAGGTACGG	0.944	0.645	-0.27	-1.24	0.106	1.57	-0.442	2.03	-0.734	2.09
